Data taken from the supplement of paper PMC11732987, “Enantioselective OTUD7B fragment discovery through chemoproteomics screening and high-throughput optimisation” (Communications Chemistry, 2025).

Key:
Experiment in all cases: log2 ratio of Biotin-Ahx-Ub-VS probe labelling (fragment/DMSO); higher = less target engagement (more negative = stronger competition), active = hit call of the paper (q ≤ 0.05, log2 ratio ≤ -1)
Conditions in all cases: compound concentration: 200 uM; treatment time: 3 h
USP42 = target: T1, USP42 (UniProt Q9H9J4)
T1 sequence (whole entry): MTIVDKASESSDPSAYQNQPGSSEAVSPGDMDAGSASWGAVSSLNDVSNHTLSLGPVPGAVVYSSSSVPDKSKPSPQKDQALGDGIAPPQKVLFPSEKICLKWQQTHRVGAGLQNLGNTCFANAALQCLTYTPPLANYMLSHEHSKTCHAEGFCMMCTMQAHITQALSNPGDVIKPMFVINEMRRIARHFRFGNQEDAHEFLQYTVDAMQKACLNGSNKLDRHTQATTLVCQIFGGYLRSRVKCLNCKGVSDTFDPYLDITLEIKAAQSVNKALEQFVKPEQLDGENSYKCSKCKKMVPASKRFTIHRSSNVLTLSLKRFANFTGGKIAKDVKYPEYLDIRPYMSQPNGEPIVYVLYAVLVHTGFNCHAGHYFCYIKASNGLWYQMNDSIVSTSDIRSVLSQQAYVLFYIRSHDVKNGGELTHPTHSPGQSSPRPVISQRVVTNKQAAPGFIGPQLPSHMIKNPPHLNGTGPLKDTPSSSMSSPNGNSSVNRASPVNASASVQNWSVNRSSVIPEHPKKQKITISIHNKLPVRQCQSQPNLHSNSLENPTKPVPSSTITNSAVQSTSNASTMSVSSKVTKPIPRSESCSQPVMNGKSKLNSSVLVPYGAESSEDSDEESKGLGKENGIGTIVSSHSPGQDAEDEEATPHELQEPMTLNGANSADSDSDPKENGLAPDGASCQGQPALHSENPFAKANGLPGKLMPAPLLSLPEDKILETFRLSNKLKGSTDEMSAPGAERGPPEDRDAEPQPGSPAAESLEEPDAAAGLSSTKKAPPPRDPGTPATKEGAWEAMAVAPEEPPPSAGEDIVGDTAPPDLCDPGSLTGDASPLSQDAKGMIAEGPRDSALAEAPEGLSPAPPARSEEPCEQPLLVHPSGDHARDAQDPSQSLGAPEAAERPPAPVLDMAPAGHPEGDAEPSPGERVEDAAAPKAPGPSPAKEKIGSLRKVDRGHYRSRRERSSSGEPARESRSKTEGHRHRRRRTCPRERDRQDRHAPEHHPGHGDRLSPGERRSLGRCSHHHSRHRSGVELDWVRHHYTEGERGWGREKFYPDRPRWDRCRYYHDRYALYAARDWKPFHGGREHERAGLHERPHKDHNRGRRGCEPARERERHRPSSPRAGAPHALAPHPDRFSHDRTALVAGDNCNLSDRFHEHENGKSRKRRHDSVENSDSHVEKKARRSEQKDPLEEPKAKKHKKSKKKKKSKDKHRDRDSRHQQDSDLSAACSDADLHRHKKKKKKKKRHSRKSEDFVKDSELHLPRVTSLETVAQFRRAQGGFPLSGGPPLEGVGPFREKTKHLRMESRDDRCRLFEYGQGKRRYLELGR
In short: (§1)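 Each value is an average log2 ratio of fragment to vehicle, tested by unpaired t-test. The underlying Spectronaut label-free quantities were global-median-normalised, and only proteins with ≥2 unique peptides were included. Triplicate HEK293T lysate samples (495 µg) were exposed to fragment at 200 µM or vehicle for 3 h, then to Biotin-Ahx-Ub-VS at 0.5 µM final for 1 h, before NeutrAvidin enrichment of labelled DUBs, LysC and trypsin digestion, and diaPASEF LC-MS/MS.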

USP46 = USP46 (UniProt P62068)
Chain of USP46 (P62068 whole entry): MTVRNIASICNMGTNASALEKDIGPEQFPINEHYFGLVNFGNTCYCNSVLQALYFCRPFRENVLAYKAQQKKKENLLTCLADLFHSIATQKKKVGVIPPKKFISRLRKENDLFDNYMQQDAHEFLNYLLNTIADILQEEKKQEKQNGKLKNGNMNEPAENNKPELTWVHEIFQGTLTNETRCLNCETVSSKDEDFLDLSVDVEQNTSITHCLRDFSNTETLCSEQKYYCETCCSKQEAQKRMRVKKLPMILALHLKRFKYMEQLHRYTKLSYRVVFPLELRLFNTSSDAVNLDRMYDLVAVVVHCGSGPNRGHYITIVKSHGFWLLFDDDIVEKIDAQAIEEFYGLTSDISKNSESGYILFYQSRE
In short: as §1

USP47 = target: T2, USP47 (UniProt Q96K76)
T2 sequence (whole entry): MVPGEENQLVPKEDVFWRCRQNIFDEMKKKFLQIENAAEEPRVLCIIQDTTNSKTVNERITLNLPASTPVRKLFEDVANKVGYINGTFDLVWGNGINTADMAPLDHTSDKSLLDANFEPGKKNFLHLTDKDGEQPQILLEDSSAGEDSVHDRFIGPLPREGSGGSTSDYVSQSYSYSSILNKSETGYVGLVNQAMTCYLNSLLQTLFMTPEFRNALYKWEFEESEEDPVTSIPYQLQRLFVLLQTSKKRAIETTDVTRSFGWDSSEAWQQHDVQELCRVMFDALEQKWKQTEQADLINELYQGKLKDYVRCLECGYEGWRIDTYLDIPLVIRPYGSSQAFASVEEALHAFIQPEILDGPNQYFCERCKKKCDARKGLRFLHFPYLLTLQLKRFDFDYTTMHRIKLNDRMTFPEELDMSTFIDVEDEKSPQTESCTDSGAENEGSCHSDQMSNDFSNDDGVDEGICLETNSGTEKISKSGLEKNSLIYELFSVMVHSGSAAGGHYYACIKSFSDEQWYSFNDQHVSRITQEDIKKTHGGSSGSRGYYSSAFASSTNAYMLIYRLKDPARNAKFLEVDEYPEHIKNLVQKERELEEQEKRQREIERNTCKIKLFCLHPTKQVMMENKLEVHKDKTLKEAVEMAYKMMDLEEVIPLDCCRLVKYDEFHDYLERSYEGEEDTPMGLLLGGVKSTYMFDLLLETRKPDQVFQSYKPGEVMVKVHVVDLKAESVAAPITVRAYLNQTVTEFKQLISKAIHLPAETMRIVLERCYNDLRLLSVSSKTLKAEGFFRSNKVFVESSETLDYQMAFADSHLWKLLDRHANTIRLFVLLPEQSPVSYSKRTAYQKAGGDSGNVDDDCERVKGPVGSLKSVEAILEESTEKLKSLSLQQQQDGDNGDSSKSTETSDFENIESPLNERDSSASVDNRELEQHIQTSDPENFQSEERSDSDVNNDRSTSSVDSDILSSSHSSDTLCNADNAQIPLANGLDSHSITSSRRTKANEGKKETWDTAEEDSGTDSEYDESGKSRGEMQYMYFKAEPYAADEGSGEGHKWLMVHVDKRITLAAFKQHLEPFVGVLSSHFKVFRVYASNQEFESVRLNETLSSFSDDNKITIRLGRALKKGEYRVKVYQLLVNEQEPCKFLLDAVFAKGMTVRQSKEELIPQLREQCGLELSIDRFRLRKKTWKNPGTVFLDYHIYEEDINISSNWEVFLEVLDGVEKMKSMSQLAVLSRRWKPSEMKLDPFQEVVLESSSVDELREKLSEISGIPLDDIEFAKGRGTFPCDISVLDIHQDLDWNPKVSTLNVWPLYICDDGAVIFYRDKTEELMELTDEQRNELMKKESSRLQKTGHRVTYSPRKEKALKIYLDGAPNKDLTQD
In short: as §1

USP48 = target: T3, USP48 (UniProt Q86UV5)
T3 sequence (whole entry): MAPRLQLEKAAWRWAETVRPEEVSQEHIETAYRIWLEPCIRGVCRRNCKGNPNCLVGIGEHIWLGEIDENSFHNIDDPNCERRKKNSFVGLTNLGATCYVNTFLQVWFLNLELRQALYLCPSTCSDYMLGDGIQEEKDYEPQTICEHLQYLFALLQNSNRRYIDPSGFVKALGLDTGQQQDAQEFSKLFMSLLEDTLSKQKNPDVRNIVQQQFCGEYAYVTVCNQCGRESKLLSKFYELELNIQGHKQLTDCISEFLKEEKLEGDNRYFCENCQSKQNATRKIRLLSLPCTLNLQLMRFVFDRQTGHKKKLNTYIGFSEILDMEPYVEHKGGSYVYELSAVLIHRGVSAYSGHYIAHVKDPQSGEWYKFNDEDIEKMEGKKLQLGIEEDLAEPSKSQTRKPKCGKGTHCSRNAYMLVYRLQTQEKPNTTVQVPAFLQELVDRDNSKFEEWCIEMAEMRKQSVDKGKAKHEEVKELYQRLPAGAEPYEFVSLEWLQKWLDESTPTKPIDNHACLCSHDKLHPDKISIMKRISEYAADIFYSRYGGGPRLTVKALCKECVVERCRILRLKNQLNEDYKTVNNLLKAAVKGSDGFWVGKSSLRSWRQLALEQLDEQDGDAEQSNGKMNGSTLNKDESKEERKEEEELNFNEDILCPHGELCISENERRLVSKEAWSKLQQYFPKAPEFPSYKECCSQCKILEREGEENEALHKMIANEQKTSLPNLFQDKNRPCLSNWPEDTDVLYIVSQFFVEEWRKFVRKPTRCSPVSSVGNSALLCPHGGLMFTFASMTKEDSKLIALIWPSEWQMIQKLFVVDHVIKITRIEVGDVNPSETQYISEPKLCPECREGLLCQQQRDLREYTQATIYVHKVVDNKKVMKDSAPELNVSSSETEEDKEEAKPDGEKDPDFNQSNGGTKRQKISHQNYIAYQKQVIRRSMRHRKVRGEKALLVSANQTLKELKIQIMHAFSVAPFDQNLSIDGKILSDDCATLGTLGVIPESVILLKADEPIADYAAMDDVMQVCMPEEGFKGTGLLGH
In short: as §1

USP5 = target: T4, USP5 (UniProt P45974)
T4 sequence (whole entry): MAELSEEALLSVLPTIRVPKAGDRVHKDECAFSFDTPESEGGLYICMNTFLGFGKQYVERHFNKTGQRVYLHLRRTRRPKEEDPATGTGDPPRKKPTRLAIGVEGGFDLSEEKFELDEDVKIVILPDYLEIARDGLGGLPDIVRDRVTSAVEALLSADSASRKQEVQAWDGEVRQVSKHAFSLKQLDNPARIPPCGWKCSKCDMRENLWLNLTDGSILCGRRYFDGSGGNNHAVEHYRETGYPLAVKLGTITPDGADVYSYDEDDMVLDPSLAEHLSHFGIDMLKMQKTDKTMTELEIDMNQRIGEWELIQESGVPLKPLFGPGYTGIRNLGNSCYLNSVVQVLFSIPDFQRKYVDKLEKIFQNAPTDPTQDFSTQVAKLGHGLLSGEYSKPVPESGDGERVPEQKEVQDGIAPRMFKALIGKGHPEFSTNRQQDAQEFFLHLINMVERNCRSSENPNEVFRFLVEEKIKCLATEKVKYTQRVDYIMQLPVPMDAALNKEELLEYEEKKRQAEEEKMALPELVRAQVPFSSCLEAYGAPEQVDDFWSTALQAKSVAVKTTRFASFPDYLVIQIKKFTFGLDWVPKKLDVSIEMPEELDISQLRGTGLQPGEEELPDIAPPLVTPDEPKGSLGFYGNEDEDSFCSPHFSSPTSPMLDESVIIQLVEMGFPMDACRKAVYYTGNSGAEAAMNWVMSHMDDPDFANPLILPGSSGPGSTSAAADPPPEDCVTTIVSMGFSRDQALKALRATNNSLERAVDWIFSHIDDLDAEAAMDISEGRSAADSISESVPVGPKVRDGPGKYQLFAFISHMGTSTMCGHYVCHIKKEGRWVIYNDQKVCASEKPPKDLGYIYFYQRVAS
In short: as §1

USP54 = USP54 (UniProt Q70EL1)
In short: as §1

USP7 = USP7 (UniProt Q93009)
Chain of USP7 (Q93009 whole entry, looked up): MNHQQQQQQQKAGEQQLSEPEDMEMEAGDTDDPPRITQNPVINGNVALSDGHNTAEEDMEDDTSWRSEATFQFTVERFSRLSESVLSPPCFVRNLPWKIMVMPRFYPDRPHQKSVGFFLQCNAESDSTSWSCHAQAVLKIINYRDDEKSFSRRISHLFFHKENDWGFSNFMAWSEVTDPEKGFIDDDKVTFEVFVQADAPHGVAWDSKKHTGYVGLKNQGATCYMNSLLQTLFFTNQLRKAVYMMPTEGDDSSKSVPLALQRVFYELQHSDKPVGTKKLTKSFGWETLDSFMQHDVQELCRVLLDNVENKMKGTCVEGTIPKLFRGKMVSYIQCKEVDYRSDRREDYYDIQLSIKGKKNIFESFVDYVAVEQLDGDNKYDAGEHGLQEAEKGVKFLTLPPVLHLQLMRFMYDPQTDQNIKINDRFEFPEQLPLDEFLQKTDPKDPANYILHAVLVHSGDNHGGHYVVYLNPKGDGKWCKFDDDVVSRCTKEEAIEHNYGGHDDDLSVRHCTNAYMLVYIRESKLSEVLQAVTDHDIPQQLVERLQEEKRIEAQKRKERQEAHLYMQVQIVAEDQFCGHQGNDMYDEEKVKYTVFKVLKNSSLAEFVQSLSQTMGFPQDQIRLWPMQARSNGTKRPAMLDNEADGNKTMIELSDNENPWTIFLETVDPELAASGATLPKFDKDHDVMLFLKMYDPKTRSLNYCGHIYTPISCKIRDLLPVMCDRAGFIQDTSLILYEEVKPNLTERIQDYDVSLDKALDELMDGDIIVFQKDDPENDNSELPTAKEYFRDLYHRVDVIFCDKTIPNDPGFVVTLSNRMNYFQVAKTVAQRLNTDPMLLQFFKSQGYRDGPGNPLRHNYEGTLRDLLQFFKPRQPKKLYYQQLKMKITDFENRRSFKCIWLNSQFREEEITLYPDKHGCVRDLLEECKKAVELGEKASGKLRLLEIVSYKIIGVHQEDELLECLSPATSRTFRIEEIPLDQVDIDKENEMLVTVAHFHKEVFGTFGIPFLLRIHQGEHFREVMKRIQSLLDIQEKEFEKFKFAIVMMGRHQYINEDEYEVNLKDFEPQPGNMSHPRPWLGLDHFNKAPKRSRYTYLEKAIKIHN
In short: as §1

USP8 = target: T5, USP8 (UniProt P40818)
T5 sequence (whole entry): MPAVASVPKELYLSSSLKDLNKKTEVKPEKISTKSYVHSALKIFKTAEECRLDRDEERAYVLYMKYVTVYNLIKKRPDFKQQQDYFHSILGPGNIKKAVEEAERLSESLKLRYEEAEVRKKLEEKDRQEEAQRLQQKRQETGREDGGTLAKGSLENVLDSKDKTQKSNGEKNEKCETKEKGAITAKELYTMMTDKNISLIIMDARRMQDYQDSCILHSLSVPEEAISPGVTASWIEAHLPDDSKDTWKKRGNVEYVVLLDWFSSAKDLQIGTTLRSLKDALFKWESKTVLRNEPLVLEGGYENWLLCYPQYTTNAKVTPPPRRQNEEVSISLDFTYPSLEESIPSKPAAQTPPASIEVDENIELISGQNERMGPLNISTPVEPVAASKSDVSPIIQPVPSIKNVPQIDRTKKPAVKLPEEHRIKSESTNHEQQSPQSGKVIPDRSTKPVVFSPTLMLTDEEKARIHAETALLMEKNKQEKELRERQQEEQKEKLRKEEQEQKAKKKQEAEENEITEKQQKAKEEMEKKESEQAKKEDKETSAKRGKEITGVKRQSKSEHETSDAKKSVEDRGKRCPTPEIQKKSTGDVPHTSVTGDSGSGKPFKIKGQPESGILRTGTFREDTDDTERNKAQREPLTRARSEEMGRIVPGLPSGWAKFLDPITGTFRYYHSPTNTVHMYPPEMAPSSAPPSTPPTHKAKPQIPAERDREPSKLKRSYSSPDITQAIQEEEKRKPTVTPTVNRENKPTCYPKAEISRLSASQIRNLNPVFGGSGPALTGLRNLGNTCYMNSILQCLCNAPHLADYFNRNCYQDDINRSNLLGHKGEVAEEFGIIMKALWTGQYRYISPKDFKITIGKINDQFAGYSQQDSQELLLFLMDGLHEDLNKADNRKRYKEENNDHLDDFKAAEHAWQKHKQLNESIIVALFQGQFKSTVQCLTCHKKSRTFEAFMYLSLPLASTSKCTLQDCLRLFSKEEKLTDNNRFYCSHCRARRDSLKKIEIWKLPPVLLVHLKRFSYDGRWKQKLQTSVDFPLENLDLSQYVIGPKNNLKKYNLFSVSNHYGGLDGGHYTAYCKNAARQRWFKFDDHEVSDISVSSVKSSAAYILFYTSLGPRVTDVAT
In short: as §1

USP9X = USP9X (UniProt Q93008)
Chain of USP9X (Q93008 whole entry): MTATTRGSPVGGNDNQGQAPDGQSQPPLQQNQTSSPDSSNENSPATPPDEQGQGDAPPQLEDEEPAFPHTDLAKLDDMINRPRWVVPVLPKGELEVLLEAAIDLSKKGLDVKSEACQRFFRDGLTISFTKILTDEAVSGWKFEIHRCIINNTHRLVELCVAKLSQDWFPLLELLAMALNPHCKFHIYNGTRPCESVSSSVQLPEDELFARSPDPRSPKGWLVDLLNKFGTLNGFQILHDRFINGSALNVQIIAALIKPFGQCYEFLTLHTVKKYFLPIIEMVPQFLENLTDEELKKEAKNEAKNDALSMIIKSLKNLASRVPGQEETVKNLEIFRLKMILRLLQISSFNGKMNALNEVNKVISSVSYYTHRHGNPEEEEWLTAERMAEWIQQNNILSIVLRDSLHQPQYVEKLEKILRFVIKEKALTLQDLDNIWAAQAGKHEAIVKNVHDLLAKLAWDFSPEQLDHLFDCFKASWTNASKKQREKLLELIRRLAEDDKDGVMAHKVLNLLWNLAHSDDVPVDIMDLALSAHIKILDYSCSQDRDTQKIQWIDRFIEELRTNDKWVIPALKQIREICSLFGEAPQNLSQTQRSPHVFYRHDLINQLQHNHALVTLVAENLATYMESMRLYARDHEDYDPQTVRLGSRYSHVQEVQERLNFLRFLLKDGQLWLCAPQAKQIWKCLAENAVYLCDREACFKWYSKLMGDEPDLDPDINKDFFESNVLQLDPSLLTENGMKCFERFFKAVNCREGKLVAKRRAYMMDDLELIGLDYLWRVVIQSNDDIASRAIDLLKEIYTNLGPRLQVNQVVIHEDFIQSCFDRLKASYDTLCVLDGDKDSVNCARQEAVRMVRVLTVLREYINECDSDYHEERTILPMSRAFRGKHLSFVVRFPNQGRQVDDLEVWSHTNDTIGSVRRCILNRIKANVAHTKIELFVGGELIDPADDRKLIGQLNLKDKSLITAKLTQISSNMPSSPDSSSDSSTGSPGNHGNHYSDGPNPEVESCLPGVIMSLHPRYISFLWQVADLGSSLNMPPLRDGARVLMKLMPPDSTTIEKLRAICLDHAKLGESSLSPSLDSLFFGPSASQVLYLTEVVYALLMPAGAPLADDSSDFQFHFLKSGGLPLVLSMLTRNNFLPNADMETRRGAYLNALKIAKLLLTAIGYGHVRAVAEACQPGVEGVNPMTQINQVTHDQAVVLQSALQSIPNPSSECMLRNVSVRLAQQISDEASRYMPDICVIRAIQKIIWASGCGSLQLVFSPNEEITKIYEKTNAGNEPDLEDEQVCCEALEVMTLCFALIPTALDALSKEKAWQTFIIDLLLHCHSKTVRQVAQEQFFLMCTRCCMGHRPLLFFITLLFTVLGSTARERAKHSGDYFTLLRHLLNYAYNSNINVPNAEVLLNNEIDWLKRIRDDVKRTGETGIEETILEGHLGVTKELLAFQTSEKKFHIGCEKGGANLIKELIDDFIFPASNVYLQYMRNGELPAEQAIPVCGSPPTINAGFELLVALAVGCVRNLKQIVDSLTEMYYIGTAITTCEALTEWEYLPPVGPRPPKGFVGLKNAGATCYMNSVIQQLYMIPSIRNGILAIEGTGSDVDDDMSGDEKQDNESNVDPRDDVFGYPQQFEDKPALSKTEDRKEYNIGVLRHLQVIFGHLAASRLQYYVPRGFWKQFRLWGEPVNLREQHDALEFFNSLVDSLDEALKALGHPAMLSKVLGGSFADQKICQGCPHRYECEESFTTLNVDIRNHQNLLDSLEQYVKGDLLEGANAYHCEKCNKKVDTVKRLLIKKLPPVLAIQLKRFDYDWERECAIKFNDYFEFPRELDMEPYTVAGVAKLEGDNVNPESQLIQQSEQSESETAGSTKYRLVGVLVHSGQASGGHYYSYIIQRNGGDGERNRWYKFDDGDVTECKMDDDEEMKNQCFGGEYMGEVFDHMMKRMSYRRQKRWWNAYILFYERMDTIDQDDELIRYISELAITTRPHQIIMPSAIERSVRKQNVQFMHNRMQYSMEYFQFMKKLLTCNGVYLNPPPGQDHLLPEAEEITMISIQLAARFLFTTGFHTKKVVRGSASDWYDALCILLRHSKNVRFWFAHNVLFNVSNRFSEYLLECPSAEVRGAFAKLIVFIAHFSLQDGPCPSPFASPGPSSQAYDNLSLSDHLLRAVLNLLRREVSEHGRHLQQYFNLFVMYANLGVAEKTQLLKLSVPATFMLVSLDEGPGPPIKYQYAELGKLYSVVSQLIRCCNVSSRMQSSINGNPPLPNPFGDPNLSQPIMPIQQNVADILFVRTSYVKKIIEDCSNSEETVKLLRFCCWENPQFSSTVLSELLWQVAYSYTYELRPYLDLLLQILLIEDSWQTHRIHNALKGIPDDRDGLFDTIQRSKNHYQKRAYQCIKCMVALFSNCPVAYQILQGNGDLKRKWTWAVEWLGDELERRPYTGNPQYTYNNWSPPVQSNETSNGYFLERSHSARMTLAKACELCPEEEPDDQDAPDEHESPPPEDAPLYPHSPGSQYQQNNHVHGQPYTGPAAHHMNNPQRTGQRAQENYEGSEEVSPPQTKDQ
In short: as §1

UniProt O00487 = target: UniProt O00487
Chain of UniProt O00487 (O00487 whole entry): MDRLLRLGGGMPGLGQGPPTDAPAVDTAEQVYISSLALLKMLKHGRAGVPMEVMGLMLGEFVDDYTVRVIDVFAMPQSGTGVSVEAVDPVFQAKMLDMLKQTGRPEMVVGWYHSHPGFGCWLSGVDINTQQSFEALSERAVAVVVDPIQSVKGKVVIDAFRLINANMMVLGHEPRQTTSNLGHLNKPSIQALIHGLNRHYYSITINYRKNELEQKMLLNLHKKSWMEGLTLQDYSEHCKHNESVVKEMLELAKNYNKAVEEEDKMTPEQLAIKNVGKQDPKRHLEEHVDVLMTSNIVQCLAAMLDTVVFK
In short: as §1

Measured: log2 ratio of Biotin-Ahx-Ub-VS probe labelling

O=C(CCl)N1CCC[C@@H]1c1ccon1
inactive: USP42 0.00575 | USP46 -0.0791 | USP47 -0.264 | USP48 -0.779 | USP5 -0.0234 | USP54 0.591 | USP7 -0.78 | USP8 -0.331 | USP9X -0.32 | UniProt O00487 -0.227
